Assay results published in PubChem BioAssay (NCI).
About 83,000 compounds went through this panel and 20% of them were active in at least one assay; those are over-represented in the sample as a whole.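 Assay: single dose, 48 h. Readout: percent growth (0 = no net growth; negative = cell death). Active: <10.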 Calls of active or inactive are those of the source.

Tests used:
Assay in all cases: NCI-60 one-dose screen, 48 h (100 = growth as untreated, 0 = no growth, -100 = all killed)
Conditions in all cases: 10 µM
NCI-H23 lung = tested on: NCI-H23 lung
NCI-H226 lung = tested on: NCI-H226 lung
NCI-H322M lung = tested on: NCI-H322M lung
HOP-62 NSCLC = tested on: HOP-62 NSCLC
NCI-H460 lung = tested on: NCI-H460 lung
HOP-92 NSCLC = tested on: HOP-92 NSCLC
NCI-H522 lung = tested on: NCI-H522 lung
A549/ATCC NSCLC = tested on: A549/ATCC NSCLC
786-0 renal = tested on: 786-0 renal
COLO 205 colon = tested on: COLO 205 colon

Measured: growth

Cn1cc(/C=N/Nc2cccc(Cl)n2)c2ccccc21
inactive: NCI-H23 lung 69.2% | NCI-H226 lung 68.9% | NCI-H322M lung 89.9% | HOP-62 NSCLC 75.8% | NCI-H460 lung 63.8% | HOP-92 NSCLC 42.8% | NCI-H522 lung 74.3% | A549/ATCC NSCLC 76% | 786-0 renal 63.7% | COLO 205 colon 67.7%

COc1ccc(C(=O)Nc2sc3c(c2C#N)CCC(=O)C3)cc1C(F)(F)F
active: NCI-H23 lung -13.7% | NCI-H226 lung 6.58% | HOP-62 NSCLC -9.95% | NCI-H460 lung 0.213% | HOP-92 NSCLC -30.9% | NCI-H522 lung -64.4% | 786-0 renal 7.91% | COLO 205 colon -89.1%
inactive: NCI-H322M lung 85.9% | A549/ATCC NSCLC 25.5%

Cc1ccc(NCC(=O)Nn2c(COc3ccccc3)nc3ccccc3c2=O)cc1
inactive: NCI-H23 lung 67.8% | NCI-H226 lung 66.3% | NCI-H322M lung 85.9% | HOP-62 NSCLC 27.4% | NCI-H460 lung 81.4% | HOP-92 NSCLC 58.1% | NCI-H522 lung 71.7% | A549/ATCC NSCLC 77.9% | 786-0 renal 66.4% | COLO 205 colon 85%

OCCCNc1oc(-c2ccccc2)nc1[P+](c1ccccc1)(c1ccccc1)c1ccccc1
active: NCI-H23 lung -1.07% | NCI-H226 lung -5.46% | NCI-H460 lung 3.97% | HOP-92 NSCLC -24.1% | NCI-H522 lung 2.08% | COLO 205 colon -52.3%
inactive: NCI-H322M lung 31.9% | HOP-62 NSCLC 17.9% | A549/ATCC NSCLC 29.6% | 786-0 renal 11.2%

Cc1cc(C)nc(NS(=O)(=O)c2ccc(N/C(N)=N/c3nccc(-c4cccs4)n3)cc2)n1
inactive: NCI-H23 lung 90% | NCI-H226 lung 77.8% | NCI-H322M lung 95.6% | HOP-62 NSCLC 83% | NCI-H460 lung 99.2% | HOP-92 NSCLC 107% | NCI-H522 lung 90.5% | A549/ATCC NSCLC 99.7% | 786-0 renal 111% | COLO 205 colon 105%

Cc1ccc(S(=O)(=O)c2nc(-c3ccccc3)oc2S(=O)(=O)CC(=O)N2CCCC2)cc1
active: NCI-H23 lung -77.9% | HOP-92 NSCLC -85.6% | NCI-H522 lung -96.3% | 786-0 renal -57.3% | COLO 205 colon -93.2%
inactive: NCI-H226 lung 56.3% | NCI-H322M lung 73.6% | HOP-62 NSCLC 78.3% | NCI-H460 lung 26.4% | A549/ATCC NSCLC 63.4%

Cn1cc(-c2cc(N)n3nc(-c4c[nH]c5ccc(Br)cc45)cc3n2)c2cc(Br)cnc21
active: NCI-H23 lung -81.5% | NCI-H226 lung -55.3% | HOP-62 NSCLC -69.2% | NCI-H460 lung 2.27% | HOP-92 NSCLC -63.2% | NCI-H522 lung -72% | A549/ATCC NSCLC -45.8% | 786-0 renal -75% | COLO 205 colon -90.9%
inactive: NCI-H322M lung 11.7%

O=C(CNc1nc(-c2ccccc2)cs1)Nc1ccc([N+](=O)[O-])cc1Cl
inactive: NCI-H226 lung 31.5% | NCI-H322M lung 60.3% | HOP-62 NSCLC 42.4% | NCI-H460 lung 51.6% | HOP-92 NSCLC 29% | A549/ATCC NSCLC 44.1% | 786-0 renal 38.1% | COLO 205 colon 60.7%
active: NCI-H23 lung 0.556% | NCI-H522 lung -19.1%

CC(=O)Nc1nc(-c2ccc(N3CCN(C)CC3)c(NS(=O)(=O)c3cccc4c(N(C)C)cccc34)c2)cs1
inactive: NCI-H23 lung 58.1% | NCI-H226 lung 75.5% | NCI-H322M lung 64.7% | HOP-62 NSCLC 69.7% | NCI-H460 lung 58.9% | HOP-92 NSCLC 50.6% | NCI-H522 lung 59.6% | A549/ATCC NSCLC 71.3% | 786-0 renal 34.4% | COLO 205 colon 47.4%

CN(CCO)c1oc(-c2ccccc2)nc1[P+](c1ccccc1)(c1ccccc1)c1ccccc1
active: NCI-H23 lung -5.17% | NCI-H226 lung -11.8% | NCI-H460 lung 6.61% | HOP-92 NSCLC -24.2% | NCI-H522 lung -9.01% | COLO 205 colon -59.6%
inactive: NCI-H322M lung 19.8% | HOP-62 NSCLC 13.2% | A549/ATCC NSCLC 22.3% | 786-0 renal 14.2%

COc1ccccc1NCc1ccc(CO)n1-c1ccc(C)cc1
inactive: NCI-H23 lung 94.3% | NCI-H226 lung 81.3% | NCI-H322M lung 100% | HOP-62 NSCLC 88.1% | NCI-H460 lung 111% | HOP-92 NSCLC 80.5% | NCI-H522 lung 93.7% | A549/ATCC NSCLC 100% | 786-0 renal 104% | COLO 205 colon 120%

Cc1noc2c(Cc3ccc([N+](=O)[O-])cc3)nn(CC(=O)N/N=C/c3ccc(Cl)cc3)c(=O)c12
inactive: NCI-H23 lung 57.9% | NCI-H322M lung 62.5% | HOP-62 NSCLC 16.9% | NCI-H460 lung 46.2% | NCI-H522 lung 69.5% | A549/ATCC NSCLC 40.1% | COLO 205 colon 79.3%
active: NCI-H226 lung 8.93% | HOP-92 NSCLC -20.2% | 786-0 renal -19.5%

COc1ccc(/C=C/C(=O)c2ccc(NC(=O)CN3C(=O)NC(C)(c4ccccc4)C3=O)cc2)cc1 (stereo not given)
inactive: NCI-H23 lung 83.8% | NCI-H226 lung 80.3% | NCI-H322M lung 105% | HOP-62 NSCLC 95.1% | NCI-H460 lung 102% | HOP-92 NSCLC 120% | NCI-H522 lung 86.8% | A549/ATCC NSCLC 85.9% | 786-0 renal 81.2% | COLO 205 colon 106%
